HCV inh – qHTS Assay for Inhibitors of Hepatitis C Virus (HCV). AID 651820, 2012. Potency, µM (doses to about 41.8 µM), inactives show at the highest dose activity change, negative = inhibition, actives largely listed as inhibitors. actives 3.4% (n = 340,000). Huh7.5.1 HCVcc-Cre infection, luciferase reporter, 44 h
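Whole-lifecycle infectious HCVcc-Cre system; cells 1,000/well, compound then virus (~0.5 moi) added 4 h after plating, 44 h culture. Luciferase read 15 sec following 15 min substrate incubation, room temp.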
AMA1 RON2 block – qHTS for Inhibitors of AMA1-RON; Towards Development of Antimalarial Drug Lead: Primary Screen. actives 0.2% (n = 360,000). Potency, µM (titrated, usually from 58.2 µM), inactives show at the top dose activity change, negative = inhibition, usual class: inhibitors. AlphaScreen AMA1-biotinylated RON2 peptide binding;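 also: 0% = vehicle wells and -100% = peptide control; nearly all actives have a fitted effect of over 45% in size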
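AMA1 (3D7) with his tag at 25 nM final met compounds first, then biotinylated RON2 peptide at 25 nM; detection used donor plus acceptor beads, 10 µg/mL apiece, read by AlphaScreen after 30 min at room temperature.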
Pf growth 96h – Primary qHTS for delayed death inhibitors of the malarial parasite plastid, 96 hour incubation. P. falciparum luciferase reporter growth, 96 h. Potency, µM (titrated, usually from 28.7 µM), inactives show at the top dose activity change, negative = inhibition, usual class: inhibitors. actives 6.9% (n = 320,000). AID 504834, 2011
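Readout is luminescence from an integrated firefly luciferase in P. falciparum. Red cells, 2% hematocrit and 0.05% parasitemia final, were cultured with compound through two parasite generations (96 hours) at 37 C, 5% CO2.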
Pf growth 48h – Primary qHTS for delayed death inhibitors of the malarial parasite plastid, 48 hour incubation | P. falciparum luciferase growth in erythrocytes, 48 h | actives 5.9% (n = 310,000) | Potency, µM (series often up to 28.7 µM), without a hit: at the top dose activity change, negative = inhibition, actives largely listed as inhibitors
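First compound was added to culture medium, then infected red cells at 0.1% parasitemia and 2% hematocrit (final). After incubation at 37 C under 5% CO2, luciferase detection reagent was dispensed and light output recorded.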
Active calls of the source: *; [ ] = dose if it differs, or a comment. This is a sample that favours compounds with a hit; in the whole collection about 11% have one here. Calls follow the shape of the dose curve; as a rule, active = well fitted curve in the direction sought with a large enough effect; inconclusive = small, poorly fitted or top-dose-only effect, or another doubt; inactive = no such curve, though single readings can be large; an effect the other way counts as inactive or inconclusive. Unless noted, % is scaled to controls: 0 for no effect and ±100 for the full control effect; potency is read from the fitted curve at half-maximal effect.

Results for Cc1ccc(-n2cnc3c(sc4nc(N5CCOCC5)c5c(c43)CCCC5)c2=O)cc1 ?
HCV inh: inconclusive; AMA1 RON2 block: 4%; Pf growth 96h: -8%; Pf growth 48h: inconclusive

What do the screens show for `O=C(NCCOc1ccccc1)c1cccc2c1C(=O)c1ccc(Cl)cc1S2(=O)=O`?
HCV inh: 10µM*; AMA1 RON2 block: -3%; Pf growth 96h: -2%; Pf growth 48h: 21%

What do the screens show for `COc1ccc(C2Nc3ccccc3NC3=C2C(=O)CC(C)(C)C3)cc1OC` (stereo not given)?
HCV inh: 32%; AMA1 RON2 block: -4%; Pf growth 96h: -23%; Pf growth 48h: 0%

How did C=C(C)COc1ccc(-c2[nH]ncc2Oc2cccc(OC)c2)c(O)c1 do in these assays?
HCV inh: inconclusive; AMA1 RON2 block: 92%; Pf growth 96h: 8.3µM*; Pf growth 48h: 9.3µM*

What do the screens show for `S=C1NCCNC(=S)NCCOCCOCCN1`?
HCV inh: 11%; AMA1 RON2 block: 36%; Pf growth 96h: -11%; Pf growth 48h: 12%

Results for CC(=O)c1cc(F)c(N2CCN(C(=O)C(C)(C)C)CC2)cc1C ?
HCV inh: 7%; AMA1 RON2 block: 6%; Pf growth 96h: inconclusive

What do the screens show for `Fc1ccc(-n2cc(-c3ccccc3)[n+]3c2SCC3)cc1`?
HCV inh: -11%; AMA1 RON2 block: -1%; Pf growth 96h: inconclusive; Pf growth 48h: inconclusive

Results for O=C(Nc1ccccc1N1CCOCC1)c1ccc(N2CCCC2=O)cc1 ?
HCV inh: inconclusive; AMA1 RON2 block: -11%; Pf growth 96h: inconclusive; Pf growth 48h: inconclusive

How did Cc1nc(SCC(=O)N2CCCCCC2)[nH]c(=O)c1C do in these assays?
HCV inh: -6%; AMA1 RON2 block: 22%; Pf growth 96h: 21%; Pf growth 48h: 11%

How did OC[C@H](O)[C@H](O)[C@@H](O)[C@@H](O)[C@@H]1SC(c2ccccc2)=NN1c1ccccc1 do in these assays?
HCV inh: -21%; AMA1 RON2 block: 49%; Pf growth 96h: inconclusive; Pf growth 48h: 13µM*

How did CC(=O)CC(c1ccccc1)S(=O)(=O)c1ccc([N+](=O)[O-])cc1 (stereo not given) do in these assays?
HCV inh: 8%; AMA1 RON2 block: 2%; Pf growth 96h: 38%; Pf growth 48h: 32%

Results for C/C(=N\NC(=O)c1ccc(O)cc1)c1ccc2c(c1)Nc1ccccc1S2 ?
HCV inh: 10µM*; AMA1 RON2 block: -30%; Pf growth 96h: inconclusive; Pf growth 48h: inconclusive

What do the screens show for `COc1cc(C2Nc3ccc4ccccc4c3C3=C2C(=O)CC(C)(C)C3)ccc1OCC(=O)O` (stereo not given)?
HCV inh: 13%; AMA1 RON2 block: 1%; Pf growth 96h: 0.93µM*; Pf growth 48h: inconclusive

Results for COc1ccc(OCc2cc(C(=O)NC3CCOC(C)(C)C3)no2)c2ccccc12 (stereo not given) ?
Pf growth 96h: 1.2µM*; Pf growth 48h: 9.3µM*

How did Cc1noc(C)c1COC(=O)CCCc1c[nH]c2ccccc12 do in these assays?
HCV inh: -5%; AMA1 RON2 block: -14%; Pf growth 96h: inconclusive; Pf growth 48h: 12µM*

Results for O=[N+]([O-])c1ccc(S(=O)(=O)CC(CN2CCOCC2)N2CCOCC2)cc1 (stereo not given) ?
HCV inh: 11µM*; AMA1 RON2 block: -13%; Pf growth 96h: inconclusive; Pf growth 48h: 6%

How did NS(=O)(=O)c1ccc(CCNC(=O)CNCCc2ccccc2)cc1 do in these assays?
HCV inh: 8%; AMA1 RON2 block: 40µM*; Pf growth 96h: -6%; Pf growth 48h: 0%

How did CCN(CC(=O)Nc1cccc(C(C)=O)c1)S(=O)(=O)c1ccc(C)cc1 do in these assays?
HCV inh: 1%; AMA1 RON2 block: -6%; Pf growth 96h: 3%; Pf growth 48h: -22%
